# Screens (PubChem)
# CYP2C19 activ – activators of human cytochrome P450 2C19 | activation factor at 5 µM | P33261 | 96,000 tested, under 10 active | recombinant CYP2C19, luciferin-H EGE luminescence; active compounds read high; 0 = fully inhibited enzyme, 1 = untreated enzyme;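 active = activation factor of at least 2 at 5 µM in the primary screen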;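 also: 0 = wells with 2.5 mM tranylcypromine and 1 = vehicle-only wells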
# EphB4 antag – blocks human EphB4 binding to ephrin-B2; P54760; EphB4 LBD / TNYL-RAW-Alexa532 peptide, fluorescence polarization; inhibition, % at 7 µM; 97,000 compounds, 0.15% hits; AID 720;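 active = inhibition above the screen-wide mean inhibition plus 3 SD, cut at about 15% in these data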;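 also: 0% = DMSO wells and 100% = excess unlabeled TNYL-RAW peptide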
# CYP2C9 act – CYP2C9 (human) activation; activation factor at 5 µM; recombinant CYP2C9, luciferin-H conversion, luminescence; active compounds read high; factor 1 = untreated enzyme, 0 = blocked; AID 1024; 96,000 compounds, 1.4% hits;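 active = activation factor of 2 or more for CYP2C9 at a 5 µM dose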;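 also: 0 = sulfaphenazole-blocked wells and 1 = vehicle-only wells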
# Target sequence (P11712 whole entry, looked up): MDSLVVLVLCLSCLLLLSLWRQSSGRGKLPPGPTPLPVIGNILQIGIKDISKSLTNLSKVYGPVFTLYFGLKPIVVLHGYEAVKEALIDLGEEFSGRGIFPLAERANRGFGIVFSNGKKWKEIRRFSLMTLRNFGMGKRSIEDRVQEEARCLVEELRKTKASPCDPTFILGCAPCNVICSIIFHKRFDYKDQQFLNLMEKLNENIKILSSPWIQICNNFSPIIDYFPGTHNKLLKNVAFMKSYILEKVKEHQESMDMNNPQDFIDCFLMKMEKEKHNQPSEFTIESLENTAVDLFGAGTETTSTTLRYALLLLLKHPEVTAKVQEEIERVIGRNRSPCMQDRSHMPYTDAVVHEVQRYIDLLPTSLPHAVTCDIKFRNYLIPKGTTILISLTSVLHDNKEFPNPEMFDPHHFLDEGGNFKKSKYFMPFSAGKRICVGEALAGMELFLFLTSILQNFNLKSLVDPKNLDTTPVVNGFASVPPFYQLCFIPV
# CYP2C19 inhib – blocks human cytochrome P450 2C19. P33261. inhibition, % at 5 µM. CYP2C19 Supersomes, luciferin-H EGE luminescence, 30 min. AID 778. 96,000 compounds, 21% hits;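 active = CYP2C19 inhibition above a set limit at 5 µM in the primary screen, cut at about 50% in these data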;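 also: plate controls were negative control wells for no effect and 2.5 mM tranylcypromine positive control for full effect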
# CYP2C9 inhib – inhibitors of human CYP2C9. inhibition, % at 5 µM. CYP2C9 Supersomes, luciferin-H conversion, luminescence. P11712. 96,000 compounds, 20% hits;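 active = blocking of liver enzyme CYP2C9 beyond about 50% at 5 µM, limit read from the data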
# Starred values were filed as active, the others as inactive; . = no result given. Compounds with a hit are over-represented: about 27% of the library has one in this group of screens.
SMILES,CYP2C19 activ,EphB4 antag,CYP2C9 act,CYP2C19 inhib,CYP2C9 inhib
c1c(C2CCCCC2)n[nH]c1CN1CCCCC1,1,.,1,-2,-4
COc1cc(C)nc(N(C)S(=O)(=O)c2ccccc2Cl)n1,0.3,4,0.8,73*,23
Cc1ccc(NC(=O)CSc2nc3c(c(=O)[nH]2)CCC3)cc1C,0.8,0,0.5,19,51*
Cc1cc(C)n2cc(CSCc3ccco3)nc2n1,0.9,4,0.3,9,70*
Cc1cc(C)c2c(=O)[nH]c(SCC(=O)NCc3ccccc3)nc2n1,0.7,3,0.7,34,30
COc1ccc2c(c1)OCC1=C2CCC2(C)C(=O)CC=C12 (stereo not drawn),0.6,3,0.4,42,64*
Cc1nn(C2CCS(=O)(=O)C2)c(Cl)c1/C=C/C(=O)OCC(=O)Nc1ccccc1OC(F)F (stereo not drawn),0.3,-1,0.3,67*,69*
O=C(CN1CCN(c2ccccn2)CC1)Nc1cccc(C(F)(F)F)c1,0.6,.,0.5,38,48
O=S(=O)(NC1CCCCC1)c1cccc(-c2nnc(-c3ccccc3)o2)c1,0.7,0,0.2,29,84*
COc1ccccc1-n1c(C)cc(C=O)c1C,0.8,-2,0.5,24,54*
Clc1cccc(/C=N\Nc2nccs2)c1,1,3,0.9,4,15
CCOc1ccc(Cc2c(Cl)nc(N)nc2Cl)cc1,0.5,-1,1,53*,-4
O=C(Cn1c(=O)n(Cc2ccccc2)c(=O)c2ccccc21)NCc1ccco1,0.5,3,0.8,52*,25
CCc1c(C(C)S(=O)(=O)c2ccc(C)cc2)[nH]c(=O)n1-c1ccc(C)cc1 (stereo not drawn),0.4,-3,0.8,59*,19
O=C(c1ccc(C(F)(F)F)cc1)c1c[nH]c(C(=O)NCCCn2ccnc2)c1,0,7,0.1,95*,88*
c1ccc(CSc2nnnn2-c2ccc3c(c2)OCCO3)nc1,0.1,-3,0.6,90*,41
CCN(CC)C(=O)CSc1nnc(-n2nc(C)cc2C)c2ccccc12,1,.,0.6,2,37
Cc1ccccc1C(=O)NCc1ccncc1,0.9,3,0.7,10,28
CCn1cc(C(=O)N(CCCN2CCOCC2)Cc2ccco2)c(=O)c2ccc(C)nc21,1,.,1,0,-2
Cc1ccc2c(c1)c1ncnc(N3CCN(c4ccccc4)CC3)c1n2C,0.9,4,0.8,10,16
COC(=O)CS(=O)(=O)c1nnc([C@H](Cc2ccccc2)NC(=O)OC(C)(C)C)o1,0.2,1,0.2,84*,77*
COc1ccccc1N1CC(C(=O)OCC(=O)c2ccc(F)cc2)CC1=O (stereo not drawn),0.7,6,1.6,26,-64
Cn1c(SCc2ccccc2)nnc1-c1cccs1,0.6,2,1.1,41,-8
Cc1cccc(CNC(=O)c2ccccc2N)c1,0.8,-3,1.2,17,-18
Cc1ccc2[nH]c3c(=O)n(Cc4ccncc4)cnc3c2c1,0.5,8,0.4,50,63*
SMILES,CYP2C19 activ,EphB4 antag,CYP2C9 act,CYP2C19 inhib,CYP2C9 inhib
Oc1ccc2ccccc2c1C1Nc2cccc3cccc(c23)N1,0.8,2,0.3,25,72*
N#Cc1cc2c(nc1SCc1ccc(Cl)cc1)CCCC2,.,5,.,.,.
CC(=O)Oc1ccc(-c2ccc(C(=O)O)cc2)cc1,1,-6,1,-2,0
Cc1ccc(-c2nnn(Cc3nc4ccccc4s3)n2)cc1,0.8,.,0.7,15,27
COc1ccccc1CNC(=O)COC(=O)c1n[nH]c2ccccc12,0,-6,2.3*,97*,-134
Cc1cc(C(F)(F)F)nn1CC(=O)NCc1ccccc1,0.5,-8,1.4,52*,-37
CCOc1cc(Br)ccc1S(=O)(=O)NCc1ccccc1,0.3,1,1.5,71*,-45
O=C(CSc1nc2ccccc2o1)Nc1ccc(N2CCOCC2)cc1,0.8,-4,0.8,22,24
CCOc1ccc(NC2c3ccccc3C(=O)N2Cc2ccco2)cc1 (stereo not drawn),0.8,4,0.3,23,74*
N#CCCN(Cc1cccnc1)C(=O)Nc1cccc(Cl)c1,0.1,-6,0.6,94*,42
CNCCCOc1ccc(C(C)(C)c2ccccc2)cc1,0.9,-4,1.1,14,-9
CCOC(=O)C1CCCN(C(=O)c2cc3c(-c4cccc(OC)c4)nn(C)c3s2)C1 (stereo not drawn),0.6,6,0.3,37,68*
O=C(CNC(=O)c1ccco1)Nc1cc(Cl)ccc1N1CCOCC1,0.6,-5,0.3,38,73*
CC1(C)CC(=O)C2=C(C1)N(CCN1CCOCC1)C1=C(C(=O)CC(C)(C)C1)C2c1cccc(Cl)c1,0.8,-8,0.7,23,26
COCCn1c(SCC#N)nnc1-c1ccccc1,0.6,.,0.7,36,30
CCS(=O)(=O)N1CCC(C(=O)NCc2cccnc2)CC1,1,-6,1.1,0,-7
COc1ccc(C(=O)N2CCC(n3c(C)nc4cc(F)ccc43)CC2)cc1OC,0.9,3,0.6,9,38
CCOc1cc(CNc2ccc3c(c2)OCCO3)cc(Br)c1OCC(N)=O,0.5,-2,0.1,53*,86*
Cc1ccc(S(=O)(=O)Nc2ccc(NC(=O)CN3CCCCC3)c(Cl)c2)cc1,0.3,-3,0,71*,100*
c1ccc2c(c1)ccc1nnc(SCc3ccc4c(c3)OCCO4)n12,0.7,1,1,27,2
CCCCN(c1ccccc1)c1ncnc(N)c1[N+](=O)[O-],0.8,1,0.8,22,16
CNC(=O)CN1C(=O)C2C3C=CC(C3)C2C1=O (stereo not drawn),0.9,-1,1.2,10,-15
COc1ccc(Cl)cc1C(=O)NCC(c1ccco1)N1CCCC1 (stereo not drawn),0.8,-5,1.1,22,-12
Cc1ccc(OCC(=O)Nc2ccc(-c3nc4ncccc4o3)cc2)c(C)c1,0.4,-5,0.5,63*,46
O=C(COc1ccc(Cl)cc1)Nc1ncccn1,0.8,-8,1.1,19,-10
COC(=O)c1sccc1NC(=O)CCC1CCCCC1,.,4,.,.,.
